# Tau fluor cs = counter-screen for tau fibril formation inhibitors. Potency, µM (series often up to 57.7 µM), inactives show top-dose activity change, negative = decrease. 280,000 compounds, 0.93% hits. tau K18 P301L Alexa594 fluorescence, heparin fibrillization; further: potency means the concentration at half of the fitted maximal effect; nearly all actives have a fitted effect of over 55% in size
#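 Human K18 P301L tau (15 uM unlabeled plus 0.24 uM Alexa 594-labeled, final) in 100 mM sodium acetate pH 7 was mixed with compound and 20 uM heparin and incubated 6 hr at 37 C.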
# FBPA coupling cs = coupling enzyme interference in Giardia aldolase counter-screen; coupling enzyme system counterscreen, AmpLite Red fluorescence; activity change, negative = inhibition, % at 58.2 µM, hits read low; 290,000 compounds, 0.67% hits; in the data active means activity change below about -30%
#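 Counterscreen of the coupled detection system alone, without aldolase: glyceraldehyde-3-phosphate coupling enzymes plus AmpLite Red readout. Compounds at 57.5 uM final, 10 min RT preincubation, 20 min RT reaction, fluorescence 525/598 nm.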
# Sfp inh = Sfp phosphopantetheinyl transferase inhibition | Potency, µM, for inactives: largest response in the series, negative = inhibition, usual class: inhibitors | 310,000 compounds, 3.5% hits | AID 1490 | Biochemical Sfp PPTase activity, qHTS | Q9F4F7;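 further: the enzyme is Sfp with the accession as filed and its product quenches rhodamine fluorescence; potency means the concentration at half of the fitted maximal effect; 0% = enzyme reaction without inhibitor and -100% = no enzyme wells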
#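 Fluorescence-quenching assay: 15 nM Sfp-PPTase preincubated 15 min at room temperature with compound, then 5 uM rhodamine-CoA and 12.5 uM BHQ-2-labelled YbbR peptide added. Fluorescence (ex 525/em 598 nm) read at start and after 30 min; difference gives rate.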
# Tau fibril ThT = inhibitors of human tau fibril formation, thioflavin T binding | recombinant tau K18 P301L (four-repeat tau fragment), heparin-induced fibrillization, ThT fluorescence | Potency, µM (top dose mostly 57.4 µM), for the others: at the highest dose activity, negative = inhibition, usual class: inhibitors | 270,000 compounds, 2.1% hits | AID 1460; further: potency means the concentration at half of the fitted maximal effect; nearly all actives have a fitted effect of over 55% in size
# Target sequence (P10636 561-689 P618L limits assumed): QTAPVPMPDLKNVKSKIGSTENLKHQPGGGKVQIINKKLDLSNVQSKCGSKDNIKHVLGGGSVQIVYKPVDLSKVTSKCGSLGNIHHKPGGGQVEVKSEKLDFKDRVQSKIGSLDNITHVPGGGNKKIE
#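 Recombinant human tau K18 fragment […] carrying P301L, 15 uM unlabeled plus 0.24 uM Alexa 594-labeled, was fibrillized with 20 uM heparin in 100 mM sodium acetate pH 7 for 6 hr at 37 C; 30 uM ThT fluorescence read after 1 hr.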
# G9a inh = blocks human histone lysine methyltransferase G9a; Q96KQ7; G9a H3K9 monomethylation, AlphaScreen, 2 h; Potency, µM (titrated, usually from 102 µM), inactives show top-dose activity, negative = inhibition, actives largely listed as inhibitors; 350,000 compounds, 8.8% hits; AID 504332; further: potency means the concentration at half of the fitted maximal effect; nearly all actives have a fitted effect of over 75% in size
# Target sequence (Q96KQ7 913-1193 limits assumed): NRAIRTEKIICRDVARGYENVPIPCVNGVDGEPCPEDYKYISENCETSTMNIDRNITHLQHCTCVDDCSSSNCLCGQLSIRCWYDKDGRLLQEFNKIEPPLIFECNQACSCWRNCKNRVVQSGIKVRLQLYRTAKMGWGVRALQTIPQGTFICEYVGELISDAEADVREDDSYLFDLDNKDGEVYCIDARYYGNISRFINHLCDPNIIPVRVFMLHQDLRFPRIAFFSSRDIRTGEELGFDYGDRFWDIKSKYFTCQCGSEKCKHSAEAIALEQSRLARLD
#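 Readings reflect AlphaScreen signal from monomethyl-H3K9 antibody detection. HMT at 20 nM; substrate b-H3K9 500 nM; cofactor SAM 20 uM; 2 h RT reaction; compounds tested as titrations in qHTS with 15 min preincubation.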
# Tau fibril FP = tau fibrillization inhibition (FP). P10636. K18 P301L tau heparin fibrillization, Alexa594 FP, 6 h. Potency, µM (highest dose often 57.7 µM), for inactives: top-dose activity, negative = inhibition, hits mostly inhibitors. 280,000 compounds, 0.39% hits. AID 1468; further: potency means the concentration at half of the fitted maximal effect; nearly all actives have a fitted effect of over 55% in size
#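 Steps: dispense K18 P301L tau (15 uM plus 0.24 uM Alexa 594 tracer, final) in pH 7 sodium acetate; add compound; add heparin (20 uM final); incubate 6 hr, 37 C; add ThT (30 uM final); after 1 hr ambient, read FP.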
# * hit, by the source's call; u = inconclusive; x = no result given; [ ] = dose if it differs, or a comment. This is a sample that favours compounds with a hit; in the whole collection about 11% have one here. Unless noted, the call rests on the fitted dose curve; in most records, active means well fitted curve in the direction sought with a large enough effect; inconclusive means small, poorly fitted or top-dose-only effect, or another doubt; inactive means no such curve, though single readings can be large; an effect the other way counts as inactive or inconclusive. Unless noted, on the % scale 0 is the no-effect control and ±100 the full control effect.
SMILES,Tau fluor cs,FBPA coupling cs,Sfp inh,Tau fibril ThT,G9a inh,Tau fibril FP
O=C1S/C(=C/c2ccc(N3CCOCC3)o2)C(=O)N1Cc1c(F)cccc1Cl,-25%,-16,4.5µM*,u,1.8µM*,11%
O=C(CSc1nnc2c3ccccc3c3ccccc3c2n1)Nc1ccccc1F,u,-40*,-63%,u,x,u
Cc1ccc(S(=O)(=O)N/N=C\c2cc([N+](=O)[O-])ccc2Cl)cc1,-8%,0,25%,-9%,2.8µM*,0%
CNC(CC(=O)O)C(=O)O (centres undefined),5%,6,-12%,7%,x,5%
COC(=O)[C@@]1(Cc2ccc(F)cc2)[C@H]2c3cc(C(=O)N4CCCC4)n(CCCNc4ncc(C(F)(F)F)cc4Cl)c3C[C@H]2CN1C(=O)c1ccccc1,-9%,-6,4%,-11%,32µM*,-4%
c1ccc(CNc2ccc3c(c2)ncn3C2CCCCC2)nc1,-16%,-2,-18%,-21%,7.9µM*,3%
COc1cc(NC(=O)Nc2cccc(-c3noc(C)n3)c2)cc(OC)c1OC,13µM*[quencher],x,x,u,-2%[59 µM],17%
COc1ccc(-c2nc(-c3ccccc3)oc2NC(C)C)cc1,-1%,4,-22%,-7%,x,4%
CN(C)S(=O)(=O)c1cc(NC(=O)CSc2ncc(C(F)(F)F)cc2Cl)ccc1Cl,u,-4,-10%,1%,u,28µM*
CCOc1ccc(OCC)c(NC(=O)CC(C)n2nc(C)cc2C)c1 (centres undefined),3%,x,x,2%,0%[59 µM],-1%
Cc1ccc(/C=N/N2CCN(Cc3ccccc3)CC2)s1,-10%,0,-3%,-1%,40%[0.501 µM],1%
CC1(C)CC(=O)C2=C(C1)OC(N)=C(C#N)C21CCN(Cc2ccccc2)CC1,-15%,-6,-1%,u,28µM*,-13%
O=C(Nc1ccccc1[N+](=O)[O-])c1nc[nH]c1C(=O)NCCO,-5%,1,3%,-9%,14µM*,5%
Cc1ccc(/C=N/n2c(C)nc3ccccc3c2=O)o1,-6%,-4,4%,-6%,0%,0%
O=C(NCc1cccc(Cl)c1)c1cccn1-c1nnc(N2CCCC2)s1,3%,x,x,8%,-9%[59 µM],-2%
CC1CC(C)CN(C(=O)COC(=O)COc2ccccc2C#N)C1 (centres undefined),x,x,x,x,-7%[12.7 µM],x
CC1=NNC(=O)/C1=C\c1cn(-c2ccccc2)nc1-c1ccc(F)cc1,-23%,-6,9%,20µM*,10µM*,5%
COc1ccccc1C(=O)Nc1cc(C)on1,x,1,17%,x,-20%,x
CN(CCOc1ccccc1)CC(=O)Nc1cccc(Br)c1,-14%,0,-41%,-4%,11µM*,3%
Cc1ccccc1NC(=O)NCc1ccc2c(c1)OCO2,2%,2,2%,4%,13%,-1%
O=S(=O)(Nc1ccc(N2CCOCC2)cc1)c1ccc(F)cc1,-17%,-1,6%,-13%,u,-2%
O=C(CSc1ccc2nnc(-c3cccnc3)n2n1)Nc1ccccc1,x,x,-6%,x,50µM*,x
CCC(=O)N1CCN(c2ccc(NC(=O)c3ccc([N+](=O)[O-])o3)cc2Cl)CC1,u,-11,12%,11µM*,-33%,3%
Cc1ccc(C(=O)NCC2CCCO2)cc1S(=O)(=O)N1CCCCC1 (centres undefined),x,x,22%,x,1%,x
O=C(NC(=S)Nc1cccc(C(F)(F)F)c1)c1ccc2nonc2c1,u,-6,u,-16%,45µM*,4%
SMILES,Tau fluor cs,FBPA coupling cs,Sfp inh,Tau fibril ThT,G9a inh,Tau fibril FP
CCOC(=O)c1cc(S(=O)(=O)N2CCN(c3ccc(C(C)=O)cc3)CC2)[nH]n1,-5%,x,x,-7%,13µM*,-3%
COC(=O)[C@@]1(Cc2ccc(OC)cc2)[C@H]2c3cc(C(=O)N(C)C)n(Cc4ccc(C)o4)c3C[C@H]2CN1C(=O)c1ccccc1,-6%,-1,25µM*,u,x,-12%
CC(C)CC(=O)N1CCC(N(CCc2ccccc2)Cc2ccccc2)CC1,x,0,u,x,22µM*,x
CCN(CCCNC(=O)c1cc2c(=O)[nH]c3ccc(C)cc3c2s1)Cc1ccccc1,-28%,x,x,-6%,u,u
CCC(CC)C(=O)N1CC(=O)Nc2ccc(F)cc2C1c1ccccc1 (centres undefined),x,0,6%,x,25%,x
CCOC(=O)c1cc2c(ccn2C)n1Cc1ccc(Cl)cc1,-23%,-22,-12%,u,50µM*,-4%

# Bioassay records: PubChem BioAssay, National Center for Advancing Translational Sciences (NCATS)
